# LmPK inh = blocks Leishmania mexicana pyruvate kinase activity; Potency, µM (top dose mostly 57.5 µM), for the others: at the top dose activity change, negative = inhibition, most hits filed as inhibitors; purified LmPK, Kinase-Glo ATP luminescence, 1 h; 0.37% of 290,000 active
# Target sequence (Q27686 whole entry, looked up): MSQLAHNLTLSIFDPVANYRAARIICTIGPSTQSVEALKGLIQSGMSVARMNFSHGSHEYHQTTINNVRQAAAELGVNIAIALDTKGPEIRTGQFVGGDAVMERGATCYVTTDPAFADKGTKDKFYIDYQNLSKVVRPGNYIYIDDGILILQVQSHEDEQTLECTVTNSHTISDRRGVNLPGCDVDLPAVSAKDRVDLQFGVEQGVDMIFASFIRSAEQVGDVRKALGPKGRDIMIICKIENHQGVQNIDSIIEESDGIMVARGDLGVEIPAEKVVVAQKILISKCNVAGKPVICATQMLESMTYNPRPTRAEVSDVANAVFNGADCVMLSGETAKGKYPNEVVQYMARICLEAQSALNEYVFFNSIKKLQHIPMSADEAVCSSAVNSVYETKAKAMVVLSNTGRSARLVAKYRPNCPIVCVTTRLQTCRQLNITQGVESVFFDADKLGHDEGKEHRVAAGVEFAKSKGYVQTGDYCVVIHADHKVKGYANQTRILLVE
#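 Kinase-Glo luminescence read after 1 h RT reaction of 0.1 nM LmPK with 0.5 mM PEP and 0.1 mM ADP. Activity scaled between uninhibited and enzyme-free controls.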
# TbPYK inhibitor = blocks Trypanosoma brucei pyruvate kinase; Q57TT1; TbPYK enzyme, Kinase-Glo Plus ATP luminescence, 45 min; Potency, µM (series often up to 76.8 µM), inactives show at the highest dose activity, negative = inhibition, most hits filed as inhibitors; 0.12% of 410,000 active; note: nearly all actives have a fitted effect of over 50% in size
#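 T. brucei PYK with substrate was exposed to pin-transferred compounds across a concentration series, then started with 130 uM ADP (final). After 45 min at room temperature, Kinase-Glo Plus luminescence was read, normalized and curve-fitted.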
# RE007 growth inh = less growth of the S. pombe RE007 Vpr strain | S. pombe RE007 Vpr strain, BacTiter-Glo ATP luminescence, 24 h | AID 651644 | 0.21% of 360,000 active | Potency, µM (series often up to 92.2 µM), without a hit: at the top dose activity change, negative = less growth, most hits filed as inhibitors; active = well fitted falling curve with a large enough effect; inconclusive = small, poorly fitted or top-dose-only effect; inactive = no such curve, though single readings can be large or run the other way; note: nearly all actives have a fitted effect of over 50% in size
#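 Fission yeast RE007 carrying one integrated HIV-1 vpr copy, seeded at OD 0.01 in PMG+AL medium with 23 nL pinned compound. Grown 24 h at 30 degrees; viability read by BacTiter-Glo luminescence after 5 min.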
# Sm TGR block = inhibitors of Schistosoma mansoni thioredoxin glutathione reductase. Q962Y6. purified TGR, DTNB reduction, TNB absorbance 405 nm. Potency, µM (titrated, usually from 114 µM), without a hit: at the highest dose activity change, negative = inhibition, hits mostly inhibitors. 3% of 360,000 active. AID 485364; note: nearly all actives have a fitted effect of over 60% in size
#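 TGR 20 nM + NADPH 100 uM (dispensed conc.), cpd preinc 15 min RT; start with NADPH (500 uM addition) then DTNB (15 mM addition). Kinetic TNB absorbance, 405 nm filter. Four-parameter Hill fit across titration.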
# Numbers without * were called inactive; ? = inconclusive; . = no result shown; [ ] = remark or other dose. Shown are actives, neighbours in structure and some others; about 3% of the full set was active somewhere. Unless noted, calls come from the whole dose curve; as a rule, active = well fitted curve in the direction sought with a large enough effect; inconclusive = small, poorly fitted or top-dose-only effect, or another doubt; inactive = no such curve, though single readings can be large; an effect the other way counts as inactive or inconclusive. % is set by controls: 0 for no effect and ±100 for the full control effect; potency is the fitted concentration of half-maximal effect.
SMILES,LmPK inh,TbPYK inhibitor,RE007 growth inh,Sm TGR block
COC(=O)c1ccc(OC)c(CN2C(=O)N(c3ccc(C(C)=O)cc3)S(=O)(=O)c3ccccc32)c1,.,1%,.,?
O=C(CCCCn1c(=O)c2ccccc2n(Cc2ccccc2F)c1=O)NCc1ccc2c(c1)OCO2,.,9%,.,0%
CCOc1ccc(C(=O)NCCc2csc(-c3cccc(C)c3)n2)cc1,.,0%,.,3%
COc1ccc(-c2ccc(/C=N/N3C(=O)C4C5C=CC(C6CC56)C4C3=O)o2)c([N+](=O)[O-])c1 (configuration not stated),5%,-8%,3%,-14%
O=c1ccc(-c2ccc(S(=O)(=O)Nc3cccc(Br)c3)o2)n[nH]1,6%,-11%,-8%,50µM*
O=C(O)c1ccc2nc(-c3cc4cccc(O)c4oc3=O)[nH]c2c1,.,20µM*,.,-27%
COc1cccc(C(=O)NC(=S)Nc2cccnc2)c1,-12%,-10%,-21%,56µM*
CC1CCCCN1CCCNC(=O)c1sc2ncccc2c1-n1cccc1 (configuration not stated),.,3%,.,4%
NS(=O)(=O)c1ccc(N=Nc2ccc(O)c3ncccc23)cc1,-3%,-12%,.,56µM*
Cn1c2cc(B(O)O)sc2c2cnn(Cc3ccc(F)cc3F)c(=O)c21,.,.,.,-20%
O=C(O)/C=C/C(=O)NNC(=O)c1cc(-c2ccccc2)n[nH]1,2%,?,11%,40µM*
COc1ccc(C(=O)N2c3nc(-c4ccco4)nn3C3(CCCCC3)[C@@H]3CCCC[C@@H]32)cc1OC,.,?,.,11µM*
C=CCn1c(O)c(C(C)=NCCc2ccccc2)c(=O)[nH]c1=O,-4%,5%,27%,-10%
CCc1ccccc1NC(=O)C(=O)NCCCN1CCOCC1,.,-4%,.,1%
O=C1c2cccc3c([N+](=O)[O-])ccc(c23)C(=O)N1c1nccs1,-1%,-12%,?,1.8µM*
CC(C)(C)c1ccc(CN2N=Nc3ccccc3S2(=O)=O)cc1,-13%,0%,6%,13µM*
O=C1c2ccncc2C(=O)N1CO,-6%,-15%,2%,50µM*
Cn1c(=O)cc(OCCCC(=O)NCc2ccco2)c2ccccc21,-1%,1%,11%,40µM*
C[n+]1cccc2c(Br)ccc([O-])c21,-6%,-10%,-20%,45µM*
Cc1ccc(C)c(Cn2c(-c3cccs3)nc3ccccc32)c1,.,1%,.,0%
COc1ccccc1/C=N/OC(=O)c1ccc(F)cc1,2%,-2%,60%,3%
CCCCC(=O)Nc1cc(C)c(O)c(-c2nc3ncccc3o2)c1,.,1%,.,0%
COc1ccc(C(C)=O)cc1COc1ccccc1[N+](=O)[O-],0%,1%,9%,11µM*
CCN(CCCNC(=O)c1cc2c(Cl)nc3ccccc3c2s1)Cc1ccccc1,.,-2%,.,89µM*
CN1CCC(=O)N([C@H](CSc2ccc(Br)cc2)Cc2ccccc2)CC1,-2%,-4%,-5%,-9%
SMILES,LmPK inh,TbPYK inhibitor,RE007 growth inh,Sm TGR block
COc1ccc(/C(N)=N/OC(=O)c2cccs2)cc1OC,-3%,-1%,0%,6%
Cc1nnc(NC(=O)c2nc(S(=O)(=O)Cc3ccccc3C)ncc2Cl)s1,1%,0%,-20%,25µM*
Cc1c(Cc2ccccc2)c(=O)oc2c(C)c(OCC(=O)NCC3CCC(C(=O)O)CC3)ccc12 (configuration not stated),-10%,3%,-9%,8%
O=C(c1cc(C(F)(F)F)cc(C(F)(F)F)c1)N1CCC2(CC1)CN(c1ncccn1)C2,.,0%,.,.
O=NN(CCCl)C(=O)NC1CCCCC1,.,-7%,.,.
O=C(NCc1ccccn1)c1ccc(CS(=O)(=O)Cc2ccc(Cl)cc2)o1,0%,7%,-3%,28µM*
CNS(=O)(=O)c1ccc2nc(NC(=O)/C=C/c3ccco3)sc2c1,26%,-14%,-13%,22µM*
O=C(Nc1ccc(F)c(Cl)c1)C1Cc2c(-c3ccco3)ccnc2O1 (configuration not stated),.,-1%,25%[18.4 µM],.
CCc1ccc(-c2nc(CS(=O)CC(=O)NCc3ccc4c(c3)OCO4)c(C)o2)cc1 (configuration not stated),-6%,0%,3%,10µM*
Cc1c(Cl)ccc2sc(N3CCN(C(=O)CCS(=O)(=O)c4ccc(F)cc4)CC3)nc12,.,0%,.,0%
CN(C)C(CNC(=O)c1cccc(S(=O)(=O)N2CC3(C)CC2CC(C)(C)C3)c1)c1ccco1 (configuration not stated),-4%,1%,8%,25µM*
CC(C=CC(O)=C1C(=O)CNC1=O)=C[C@@H](C)C1OC2(C)OC(C(=O)C3O[C@@]32C)C1C (some centres not stated),.,-21%,95%,.
O=C1C2=C(C(=O)c3ccccc31)C1O[C@](c3ccsc3)(Cc3ccccc31)O2,-2%[11.5 µM],.,.,?
O=C(CS(=O)Cc1ccco1)NCC=CCOc1cc(CN2CCCCC2)ccn1 (configuration not stated),.,5%,.,.
CCCC1OC2CC3C4CCC5=CC(=O)C=CC5(C)C4C(O)CC3(C)C2(C(=O)O)O1 (configuration not stated),2%,-2%,-1%,89µM*
NC[C@H](O)c1ccc(O)c(O)c1,.,-12%,-8%,?
O=C(/C=C/c1ccco1)N1CCN(c2ccc(F)cc2)CC1,1%,10%,3%,10µM*
O=c1[nH]c(=O)n(CCC2=CCCCC2)c(O)c1/C=N/Nc1cccc2ccccc12,-3%,8%,2%,20µM*
O=C(c1cc2nc(-c3ccco3)cc(C(F)(F)F)n2n1)N1CCN(c2ccc(F)cc2)CC1,-5%,-15%,6%,-24%
C[C@]12CCC(=O)C=C1CC[C@H]1C2CC[C@@]2(C)[C@@H]1CC[C@]2(C)O (some centres not stated),.,-5%,.,.
Cc1cc(Nc2ccccc2)n(-c2nc3ccccc3[nH]2)n1,1%,-5%,35µM*,2%
CC(C)Oc1ccc(CNC(=O)Cn2c(=O)oc3ccccc32)cc1,0%,0%,20%,8%
COC(=O)c1ccc(N2C(=O)CC(N3CCN(C(=O)c4ccco4)CC3)C2=O)cc1 (configuration not stated),1%,-6%,2%,?
O=C(CSc1nnc(-c2cccnc2)n1Cc1ccco1)N1CCc2ccccc21,-2%,-15%,8%,45µM*
CCc1cccc(NC(=O)C2CCCN2S(=O)(=O)c2ccc3nc(-c4ccccc4)[nH]c3c2)c1 (configuration not stated),.,1%,.,2%
COc1ccc(CN2CCNC(=O)C2CC(=O)O)c(OC)c1 (configuration not stated),1%,-6%,8%,35µM*
CCCCC(=O)N/N=C/c1ccc(-c2ccc([N+](=O)[O-])cc2)o1,5%,6%,0%,1%
